TGFb inhibitor = qHTS for Inhibitors of TGF-b. HepG2 CAGA-GFP TGF-b/SMAD3 reporter, GFP fluorescence, 18 h; TGF-beta stimulated, 500 pg/mL final. Potency, µM (doses to about 46.1 µM), usual class: inhibitors. 410,000 tested, 1.2% active. AID 588855, 2011; also: nearly all actives have a fitted effect of over 65% in size
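Read-out: total well GFP (ex488/em500-530) summed from mean per-cell fluorescence. Cells: HEPG2 CAGA-GFP, 1% FBS DMEM, 18 h at 37 degrees C with 500 pg/mL final TGF-beta. Unstimulated wells served as the full-inhibition control; stimulated DMSO wells = 0%.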
HttQ103 aggreg = qHTS Multiplex Assay to Identify Dual Action Probes in a Cell Model of Huntington: Aggregate Formation (GFP). PC12 HttQ103-GFP aggregates, Acumen cytometry, 40 h. Potency, µM (series often up to 46.1 µM), hits mostly inhibitors. 220,000 tested, 1.1% active; also: nearly all actives have a fitted effect of over 60% in size
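Huntingtin Q103 exon 1–GFP aggregates in induced PC12 cells (100 nM tebufenozide) were quantified by cytometry from lysates, with compounds dosed in titration.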
S2 tox = Viability Counterscreen for Primary qHTS for Inhibitors of ATXN expression | S2 cells (HEK-293 line with an ATXN2-luciferase reporter) viability, CellTiter-Fluor protease fluorescence, 24 h | Potency, µM (series often up to 56.7 µM), actives largely listed as cytotoxic | 400,000 tested, 0.49% active | AID 651635, 2014; also: nearly all actives have a fitted effect of over 40% in size
HepG2 tox = qHTS for Inhibitors of TGF-b: Cytotox Counterscreen; HepG2 CAGA-GFP viability, ATP luminescence, 18 h; Potency, µM (titrated, usually from 46.1 µM), hits mostly cytotoxic; 410,000 tested, 0.76% active
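HepG2 CAGA-GFP cells (1000/well, DMEM with 1% FBS) received compound, then TGF-beta at 500 pg/mL final, and were incubated 18 hours at 37 degrees C. Viability was read by CellTiter-Glo luminescence. Media-only wells were set as complete cell-killing and DMSO as no toxicity.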
HTT cytoprotect = qHTS Multiplex Assay to Identify Dual Action Probes in a Cell Model of Huntington: Cytoprotection (ATP) | PC12 HTT-Q103 induced, cytoprotection, ATP luminescence, 40 h | Potency, µM (series often up to 56.4 µM), hits mostly activators | 230,000 tested, 0.14% active | AID 1471, 2008; also: nearly all actives have a fitted effect of over 45% in size
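Readout: ATPlite luminescence (ATP level). Model: stable PC12, inducible Htt exon1 Q103-GFP. Inducer: tebufenozide, 100 nM final. Compounds: dose series. No G418 in medium.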
ATXN2 expr inh = Primary qHTS for Inhibitors of ATXN expression; Potency, µM (highest dose often 57 µM), most hits filed as inhibitors; HEK-293 ATXN2-luciferase reporter, luminescence, 24 h; 360,000 tested, 0.72% active; also: nearly all actives have a fitted effect of over 55% in size
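qHTS (up to 57 uM final) was run with 24 h compound exposure of reporter cells at 37 °C. Each well was multiplexed: SteadyGlo luminescence measured ATXN2-luciferase expression after a fluorogenic Gly-Phe-AFC viability readout (25 uM final).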
Hits are given with their value; n = inactive; u = inconclusive; x = no result shown; ! = not confirmed by another sample; [ ] = dose if it differs, or a comment. Compounds with a hit are over-represented: about 2.8% of the library has one in this group of screens. Calls follow the shape of the dose curve; as a rule, active = well fitted curve in the direction sought with a large enough effect; inconclusive = small, poorly fitted or top-dose-only effect, or another doubt; inactive = no such curve, though single readings can be large; an effect the other way counts as inactive or inconclusive.

SMILES	TGFb inhibitor	HttQ103 aggreg	S2 tox	HepG2 tox	HTT cytoprotect	ATXN2 expr inh
O=C(C[N+]1(CCO)CCOCC1)c1cccs1	n	x	x	n	x	x
Cc1cc(NC(=S)N(CCCN2CCOCC2)Cc2ccco2)ccc1Cl	u	n	n	n	x	n
Fc1ccc(C(CCCn2nnc(-c3cccnc3)n2)c2ccc(F)cc2)cc1	u	13µM	n	n	n	n
O=C(CCl)Nc1cccc(-c2cnc3ccccc3n2)c1	7.1µM	25µM	x	11µM	n	u
CCOc1ccc(NC(=O)c2c(NCc3cccnc3)sc3c2CCC(C)C3)cc1 (stereo not drawn)	13µM	x	x	n	x	x
Cc1ccc2cc(C)c(SCC(=O)Nc3ccc(S(=O)(=O)N4CCCC4)cc3)nc2c1	n	n[9.22 µM]	n	n	n[10 µM]	n
CCOC(=O)C1C(C(=O)OC)=C(c2ccc(OC)cc2)c2ccc(OC)cc2N1S(=O)(=O)C(F)(F)F (stereo not drawn)	u	x	n	n	n	n
Cc1ccc(S(=O)(=O)N[C@H]2COC(=O)C/C=C\[C@@H](C)COC(=O)C/C=C\[C@@H]2C)cc1	x	x	x	x	n[10 µM]	x
N#Cc1nc(-c2ccc(COc3ccc(Cl)cc3)o2)oc1N1CCC(C(N)=O)CC1	u	x	u	n	x	20µM
O=C(Nc1ccccc1)C1=C[C@H](c2ccc(C(F)(F)F)cc2)C[C@H](OCc2ccc(CO)cc2)O1	13µM	n[9.22 µM]	u	n	n[10 µM]	u
O=C(Cc1cccs1)Nc1cccc(-c2nc3cc4ccccc4cc3[nH]2)c1	11µM	25µM	u	n	x	n
COc1ccccc1C(NC(=O)C1CCN(CCOc2ccc(Cl)cc2Cl)CC1)c1ccccn1 (stereo not drawn)	u	x	20µM	13µM	x	32µM
CC(C)[C@@H]1CC[C@@H](C)C[C@H]1OC(=O)C[n+]1cc(-c2ccc(Cl)cc2)n2c1CCCCC2	u	n[9.22 µM]	u	n	n[10 µM]	u
COc1ccc(C2Nc3ccccc3C(=O)N2Cc2ccco2)cc1COc1c(C)cccc1C (stereo not drawn)	u	x	x	n	x	x
N#CCCN(Cc1ccccc1)C(CCc1ccccc1)C(=O)NC1CCCCC1 (stereo not drawn)	13µM	x	u	n	x	u
COc1ccc(C[C@H]2CN3C(=NC[C@H]3C)N2CCNC(=O)c2ccc(C)c(Br)c2)cc1	u	n[9.22 µM]	28µM	n	n[10 µM]	n
Nc1c(Br)cc(/C=C/c2ccnc3ccccc23)cc1Br	u	x	x	n	x	x
Cc1cnc(C)c(-c2cc(F)cc3c2OC(CNC(=O)c2cc(Cl)ccc2F)C3)n1 (stereo not drawn)	x	x	n	x	x	x
Cn1nnnc1Sc1ncnc2scc(-c3cccs3)c12	u	x	n	n	x	8.9µM
COc1ccc(C(=O)NCCn2cc(SCc3c(F)cccc3Cl)c3ccccc32)cc1	16µM	x	14µM	n	x	u
N=c1n(CCO)c2ccccc2n1CCOc1ccc(Cl)cc1Cl	u	n	x	11µM	n	20µM
C/C=C/C1=CC2=CC(=O)C(C)(OC(=O)c3c(C)cc(O)cc3O)C(=O)C2=CO1 (stereo not drawn)	x	x	x	x	n	x
CS(=O)(=O)c1ccc(C(=O)OCC(=O)Nc2cc(C(F)(F)F)ccc2Cl)cc1[N+](=O)[O-]	8.9µM	x	x	n	x	x
C=C1CC(Cn2cc(Br)c(=O)[nH]c2=O)(c2ccc(-c3ccccc3)cc2)OC1=O (stereo not drawn)	4.5µM	x	u	7.1µM	x	28µM
COc1cccc2c1C(=O)c1c(O)c3c(c(O)c1C2=O)C[C@](O)(C(C)=O)C[C@H]3O[C@@H]1C[C@H](N)[C@H](O)[C@H](C)O1	x	x	x	x	n	x
COc1cccc(CNC(=O)c2c(OC)cc(=O)n3c2CCN(C(=O)c2cc(C)ccc2C)CC3)c1	x	x	n	x	x	x
COc1ccc(C(=O)C(CCCCC(CN(C)C)C(=O)c2ccc(OC)cc2)CN(C)C)cc1 (stereo not drawn)	n	u	x	n	n	n

Source: PubChem
